# Screening data from PubChem.
# ELG1 DNA repair = qHTS screen for small molecules that inhibit ELG1-dependent DNA repair in human embryonic kidney (HEK293T) cells expressing luciferase-tagged ELG1. AID 504467, 2011. Potency, µM (highest dose often 46.1 µM), for the others: top-dose activity change, negative = inhibition, hits mostly inhibitors. 330,000 compounds, 2.3% hits. HEK293T ELG1-luciferase reporter, luminescence, 16 h; DNA damage induced by 5-fluorouridine; further: nearly all actives have a fitted effect of over 55% in size
#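 Reporter activity after DNA damage by 5-fluorouridine is monitored. Compound-treated cells incubate 16 hr at 37 °C, then ONE-Glo is added for 30 min before luminescence reading.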
# 12-LOX inh = Primary qHTS assay for inhibitors of human arachidonate 12S-lipoxygenase (ALOX12): Round 2 | purified 12hLO, xylenol orange hydroperoxide absorbance | AID 1671190, 2021 | Potency, µM (series often up to 108 µM), for inactives: at the top dose activity change, negative = inhibition, usual class: inhibitors | Polyunsaturated fatty acid lipoxygenase ALOX12 (Homo sapiens), P18054 | 580,000 compounds, 1.1% hits
# Target sequence (P18054 whole entry, looked up): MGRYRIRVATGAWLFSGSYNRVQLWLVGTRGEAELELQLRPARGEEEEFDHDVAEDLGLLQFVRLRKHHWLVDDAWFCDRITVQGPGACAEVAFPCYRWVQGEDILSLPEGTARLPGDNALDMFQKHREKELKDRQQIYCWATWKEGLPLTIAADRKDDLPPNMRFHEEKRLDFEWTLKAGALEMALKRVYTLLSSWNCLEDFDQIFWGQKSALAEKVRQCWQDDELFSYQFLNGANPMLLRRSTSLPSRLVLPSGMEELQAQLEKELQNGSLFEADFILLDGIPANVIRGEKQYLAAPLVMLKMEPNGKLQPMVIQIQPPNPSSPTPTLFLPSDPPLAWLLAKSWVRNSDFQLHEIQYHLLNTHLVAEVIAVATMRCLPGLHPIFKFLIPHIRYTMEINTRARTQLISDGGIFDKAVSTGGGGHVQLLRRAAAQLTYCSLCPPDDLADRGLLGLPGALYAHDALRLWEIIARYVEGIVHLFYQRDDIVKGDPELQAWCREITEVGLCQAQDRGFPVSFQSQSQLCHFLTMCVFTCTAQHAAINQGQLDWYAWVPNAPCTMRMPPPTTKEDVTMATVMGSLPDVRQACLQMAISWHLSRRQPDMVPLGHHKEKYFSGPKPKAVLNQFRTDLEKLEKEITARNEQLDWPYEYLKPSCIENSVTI
#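 Hydroperoxide product was detected by ferrous iron/xylenol orange as the 573 to 405 nm absorbance ratio. Arachidonic acid at 40 uM (final) was turned over for 30 min at room temperature by 150 nM human 12hLO, pH 7.0 Hepes buffer, after 15 min compound preincubation.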
# RORg inh = qHTS for inhibitors of ROR gamma transcriptional activity | Nuclear receptor ROR-gamma (Mus musculus), P51450 | Drosophila S2 Gal4-RORgamma UAS-luciferase reporter, 20 h | 310,000 compounds, 5.4% hits | Potency, µM (doses to about 53.6 µM), for inactives: top-dose activity change, negative = inhibition, hits mostly inhibitors | AID 2551, 2010; further: nearly all actives have a fitted effect of over 60% in size
#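 Read-out: Photinus luciferase luminescence; inhibitors lower reporter signal. Insect Schneider cells with Gal4-ROR gamma fusion under metallothionein promoter, UAS reporter; 700 uM final copper sulfate induction, 20 hr, ambient temperature.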
# TDP1 cell noCPT = qHTS for Inhibitors of human tyrosyl-DNA phosphodiesterase 1 (TDP1): qHTS in cells in absence of CPT; Potency, µM (highest dose often 46.2 µM), without a hit: at the top dose activity change, negative = growth inhibition, most hits filed as inhibitors; 420,000 compounds, 15% hits; DT40 Tdp1-/- hTDP1 cells, no CPT, ATP luminescence, 48 h; further: nearly all actives have a fitted effect of over 55% in size
#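 Chicken DT40 Tdp1-/- cells complemented with human TDP1, screened without camptothecin (DMSO vehicle only), 400 cells/well. Compounds pin-transferred, cells incubated at 37 °C for at least 48 hr. Growth read as ATP-dependent luminescence (CellTiter-Glo, 30 min at RT).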
# TDP1 cell CPT = qHTS for Inhibitors of human tyrosyl-DNA phosphodiesterase 1 (TDP1): qHTS in cells in presence of CPT | chicken DT40 Tdp1-/-;hTDP1 cells + 20 nM CPT, ATP luminescence, 48 h | Potency, µM (titrated, usually from 46.2 µM), without a hit: at the top dose activity change, negative = growth inhibition, most hits filed as inhibitors | 420,000 compounds, 12% hits; further: nearly all actives have a fitted effect of over 55% in size
#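 Chicken DT40 Tdp1-/- cells stably complemented with human TDP1 were seeded at 400 cells/well in medium containing 20 nM camptothecin, exposed to pin-transferred compounds, and grown at 37 °C for at least 48 hr. Viability was read as ATP luminescence.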
# VP16 counter = VP16 counterscreen qHTS for inhibitors of ROR gamma transcriptional activity. Drosophila S2 Gal4-VP16 UAS-luciferase, luminescence, 20 h. Potency, µM (doses to about 53.6 µM), for inactives: top-dose activity, negative = inhibition, most hits filed as inhibitors. 310,000 compounds, 3.5% hits;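 further: Gal4-VP16 expression switched on by copper sulfate through the metallothionein promoter; nearly all actives have a fitted effect of over 50% in size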
# Starred values were filed as active, the others as inactive; ? = inconclusive; . = no result given; ! = repeats disagree; [ ] = dose if it differs, or a comment. This is a sample that favours compounds with a hit; in the whole collection about 15% have one here. The call rests on the fitted dose curve; in most records, active means well fitted curve in the direction sought with a large enough effect; inconclusive means small, poorly fitted or top-dose-only effect, or another doubt; inactive means no such curve, though single readings can be large; an effect the other way counts as inactive or inconclusive. On the % scale 0 is the no-effect control and ±100 the full control effect; potency means the concentration at half of the fitted maximal effect.
SMILES,ELG1 DNA repair,12-LOX inh,RORg inh,TDP1 cell noCPT,TDP1 cell CPT,VP16 counter
Cn1c(=O)c2c(nc(CN3CCN(C(c4ccccc4)c4ccccc4)CC3)n2CCCO)n(C)c1=O,?,49%,?,21µM*,?,-4%
COc1cc2ncn(CCC(=O)N3CCSCC3)c(=O)c2cc1OC,.,59%,.,.,.,.
Cc1ccc(C)c(Oc2coc3cc(OC(=O)c4cccs4)ccc3c2=O)c1,.,0%,.,?,29µM*,.
CC(NC(=O)c1cccs1)c1ccc2c(c1)NC(=O)CO2 (configuration not stated),.,1%,.,.,.,.
COc1ccccc1CC(=O)Nc1ccc(-c2noc(COc3ccc(Br)cc3)n2)cc1,15%,0%,11%,-27%,-18%,-10%
COP(=O)(OC)c1nc(-c2ccc(C)cc2)oc1N1CCCCC1,-7%,0%,-3%,15µM*,?,-2%
CC(=O)Nc1cccc(NC(=O)CSc2ccc(-c3ccccn3)nn2)c1,4%,9%,-18%,?,?,-10%
C[C@]12C=CC(=O)C=C1CC[C@@H]1[C@@H]2[C@@H](O)C[C@@]2(C)[C@@H]1CC[C@]2(O)C(=O)CO,.,1%[57.4 µM],.,.,.,.
COC(=O)c1ccc(CNCc2ccccc2)o1,.,-8%,.,.,.,.
O=S(=O)(c1ccc2ccccc2c1)N(CC1CO1)c1ccccc1 (configuration not stated),2%,-4%,17%,?,13µM*,-3%
CCOC(=O)c1c(-c2ccccc2)nc2c(C)cccn12,-17%,-4%,-29%,16µM*,15µM*,-5%
CCOC(=O)CC(N)c1cc(OC)cc(OC)c1 (configuration not stated),.,61%,.,.,.,.
CC(C)C1C(=O)N(Cc2cn(CCC3OCCCO3)nn2)CCS(=O)(=O)N1Cc1ccc(-c2ccc(Cl)c(Cl)c2)cc1 (configuration not stated),.,4%,.,18µM*,23µM*,.
CCCn1c(=O)n(C)c(=O)c2c(SCC(=O)Nc3ccc4c(c3)OCO4)nc(C3CC3)nc21,.,-38%,.,.,.,.
CCOC(=O)c1cc(-c2ccc(C)cc2)n(CC(=O)NCc2ccco2)c1C,21%,19%,-2%,-8%,-16%,-2%
COc1ccc(CC(=O)Nc2cccc(SC)c2)cc1,6%,-26%,101%,-20%,?,-6%
O=C(Nc1ccccc1F)N1CC2CCC(C1)N2Cc1cccc(-c2cccs2)c1,.,12%[6.33 µM],.,.,.,.
COc1ccc(-c2ccc(C(=O)NCc3ccc(C(F)(F)F)cc3)c3occc23)c(C)c1,.,13%,.,16µM*,18µM*,.
COCCn1c(C)cc(C2=NNC(=Nc3ccccc3F)SC2)c1C,?,?,0.79µM*,?,?,?
CCN1CCN(c2ncc3c(n2)CCN(Cc2ccc(C)s2)C3)CC1,.,-5%,.,?,?,.
C=CCC[C@H](Cc1ccc(F)cc1)C(=O)OC[C@H](Cc1c[nH]c2ccccc12)NC(=O)[C@@H](CC=C)CC(=O)NCCO,21µM*,-30%,.,?,?,.
CCOC(=O)C1CCC(CN(Cc2ccc(Cl)cc2)S(=O)(=O)c2ccc(Br)cc2)CC1 (configuration not stated),.,-30%,.,?,?,.
CCOC(=O)c1c(NC(=O)C(=O)N/N=C/c2ccccc2O)sc2c1CCCCC2,?,-14%,1µM*,3.3µM*,2.9µM*,1.3µM*
C=CS(=O)(=O)c1sc(Cl)c(N2CCOCC2)c1[N+](=O)[O-],-11%,?,10µM*,2.9µM*,1.6µM*,7.1µM*
CCC12CN3CC(CC)(CN(C1)C3c1c[nH]c3ccccc13)C2=O (configuration not stated),.,0%,.,16µM*,-85%,.
SMILES,ELG1 DNA repair,12-LOX inh,RORg inh,TDP1 cell noCPT,TDP1 cell CPT,VP16 counter
CN1C(=O)[C@H]2[C@@H](c3ccc(C(F)(F)F)cc3)N[C@]3(CCCN(Cc4cccn4C)C3=O)[C@H]2C1=O,.,?,.,16µM*,23µM*,.
CN1C(=O)c2ccccc2Sc2ccc(NC(=O)Nc3ccccc3F)cc21,.,-25%,.,?,?,.
Cc1ccc(-c2c(NC(=O)c3cccs3)n(C)c3ccccc3c2=O)cc1,.,29%,.,.,.,.
O=C(Nc1cccc2cccnc12)c1csc(COCCO)n1,.,.,.,13µM*,23µM*,.
Cc1cccc(C)c1-n1nnnc1SCC(=O)N(Cc1ccco1)C1=CCCCC1,.,-52%,.,.,.,.
COc1ccc(-c2csc(C(O)c3ccccc3)n2)cc1 (configuration not stated),.,4%,.,?,?,.
C=CCC[C@H](Cc1ccc(F)cc1)C(=O)OC[C@@H](Cc1c[nH]c2ccccc12)NC(=O)[C@@H](CC=C)CC(=O)N[C@@H](CO)Cc1ccccc1,2%,?,.,23µM*,?,.
CCOC(=O)c1c(C)[nH]c(C)c1S(=O)(=O)NCc1ccccc1OCC,2%,-18%,?,2%,-16%,7%
CN(C(=O)c1ccccc1OCc1ccc(Cl)cc1)c1ccccc1,-3%,12%,104%,?,?,-6%
COc1ccccc1N1CCN(C(=O)c2cc(S(=O)(=O)N3CCCCC3)ccc2C)CC1,?,-23%,.,?,?,.
CSc1ncc(Cl)c(C(=O)Nc2nnc(SC/C=C/c3ccccc3)s2)n1,-11%,2%,2%,-8%,-9%,-14%
COc1ccc(C(=O)Nc2ccc3nc(SCC(=O)N4CCc5ccccc54)sc3c2)cc1,.,-19%,.,5.2µM*,2.9µM*,.
CCCS(=O)(=O)NCCc1ncc(C)n1CCOC,.,22%,.,.,.,.
O=S(=O)(c1ccc(OC(F)(F)F)cc1)N1CCN(Cc2ncc(-c3ccc(F)cc3)o2)CC1,.,-9%,.,.,.,.
CCOc1ccc(Nc2oc(-c3ccc(Cl)cc3)nc2C#N)cc1,?,?,-38%,4.1µM*,?,?
Cc1cccc(OCC(=O)Nc2nc3ccc([N+](=O)[O-])cc3s2)c1C,-19%,7%,-3%,?,26µM*,0%
